# Values joined by “and” are separate entries in the source; they are usually repeats but may differ in a detail not shown here. Equal entries are not always repeated. Compounds without any hit were thinned out: in the full panel of roughly 83,000, 20% have a hit.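 Note: values are percent growth. 100 is the growth of untreated cells, values between 100 and 0 indicate rising inhibition; between -100 and 0 indicates cell death.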 Active and inactive are the calls of the source. Rule for the calls: active = growth percent below 10; inactive = the rest.
# Legend:
# Experiment in all cases: NCI-60 one-dose screen, 48 h (100 = growth as untreated, 0 = no growth, -100 = all killed)
# Settings in all cases: 10 µM unless noted
# NCI-H23 lung = system: NCI-H23 lung
# NCI-H226 lung = system: NCI-H226 lung
# HOP-62 NSCLC = system: HOP-62 NSCLC
# NCI-H460 lung = system: NCI-H460 lung
# HOP-92 NSCLC = system: HOP-92 NSCLC
# NCI-H522 lung = system: NCI-H522 lung
# A549/ATCC NSCLC = system: A549/ATCC NSCLC
# 786-0 renal = system: 786-0 renal
# COLO 205 colon = system: COLO 205 colon
# DU-145 prostate = system: DU-145 prostate
# K-562 leukemia = system: K-562 leukemia
# MALME-3M melanoma = system: MALME-3M melanoma
# MDA-MB-231 breast = system: MDA-MB-231 breast
# SF-268 CNS = system: SF-268 CNS
# SF-295 CNS = system: SF-295 CNS
# SF-539 CNS = system: SF-539 CNS
# UACC-257 melanoma = system: UACC-257 melanoma
# M14 melanoma = system: M14 melanoma
# RXF 393 renal = system: RXF 393 renal
# NCI-H322M lung = system: NCI-H322M lung
SMILES,growth (NCI-H23 lung),growth (NCI-H226 lung),growth (HOP-62 NSCLC),growth (NCI-H460 lung),growth (HOP-92 NSCLC),growth (NCI-H522 lung),growth (A549/ATCC NSCLC),growth (786-0 renal),growth (COLO 205 colon),growth (DU-145 prostate),growth (K-562 leukemia),growth (MALME-3M melanoma),growth (MDA-MB-231 breast),growth (SF-268 CNS),growth (SF-295 CNS),growth (SF-539 CNS),growth (UACC-257 melanoma),growth (M14 melanoma),growth (RXF 393 renal),growth (NCI-H322M lung)
O=C(O)c1cc([N+](=O)[O-])cc([N+](=O)[O-])c1,107% (inactive),97% (inactive),85.6% (inactive),106% (inactive),88.2% (inactive),67.9% (inactive),79.6% (inactive),97.9% (inactive),118% (inactive),109% (inactive),116% (inactive),109% (inactive),120% (inactive),97% (inactive),101% (inactive),104% (inactive),61.8% (inactive),95.9% (inactive),–,–
CCOC(=O)C1C(C=C(C)C)C1(C)C (stereo unspecified),101% (inactive),107% (inactive),98.7% (inactive),103% (inactive),84.6% (inactive),97.5% (inactive),98.9% (inactive),105% (inactive),109% (inactive),108% (inactive),155% (inactive),140% (inactive),106% (inactive),101% (inactive),101% (inactive),93.5% (inactive),106% (inactive),106% (inactive),114% (inactive),–
CC[C@H](C)[C@H](NC(=O)[C@H]1CCCCN1C)C(=O)N(C)[C@H](C[C@@H](OC(C)=O)c1nc(C(=O)NC23C4C5C2C2C3C4C52C(=O)OC)cs1)C(C)C (stereo partly specified),–,14.3% (inactive),21.5% (inactive),12.6% (inactive),-1.14% (active),-16.1% (active),7.26% (active),13.7% (inactive),-42.8% (active),-7.13% (active),6.1% (active),56.9% (inactive),20.3% (inactive),24.9% (inactive),6.06% (active),-11.4% (active),46.4% (inactive),10.2% (inactive),34.2% (inactive),48.3% (inactive)
COC12CC3(C)C(C4=CC(=O)OC4)CCC3(O)C3CCC4=CC(=O)CCC4(CO1)C32 (stereo unspecified),–,101% (inactive),–,113% (inactive),76.8% (inactive),14.7% (inactive),98.8% (inactive),94.5% (inactive),116% (inactive),117% (inactive),106% (inactive),77.1% (inactive),110% (inactive),109% (inactive),90.6% (inactive),111% (inactive),100% (inactive),92.6% (inactive),112% (inactive),83% (inactive)
CN1C2CCC1[C@@H](COC(=O)c1ccccc1)[C@@H](O)C2 (stereo partly specified),–,99.6% (inactive),99.7% (inactive),113% (inactive),69.9% (inactive),64.9% (inactive),99.2% (inactive),108% (inactive),129% (inactive),112% (inactive),81.3% (inactive),129% (inactive),103% (inactive),108% (inactive),112% (inactive),103% (inactive),97.1% (inactive),100% (inactive),–,119% (inactive)
OCCNC1CCCCC1,–,104% (inactive),99.2% (inactive),105% (inactive),108% (inactive),–,106% (inactive),–,112% (inactive),107% (inactive),101% (inactive),112% (inactive),114% (inactive),102% (inactive),111% (inactive),103% (inactive),112% (inactive),–,118% (inactive),113% (inactive)
O=C(CCCN1CCC2(CC1)C(=O)NCN2c1ccccc1)c1ccc(F)cc1,–,117% (inactive) and 102% (inactive),79.1% (inactive) and -10.2% (active),108% (inactive) and 94.1% (inactive),96.7% (inactive) and 67.2% (inactive),108% (inactive) and 80.4% (inactive),103% (inactive) and 89.3% (inactive),101% (inactive) and 88.3% (inactive),34.3% (inactive) and -64.9% (active),79% (inactive) and 34% (inactive),86% (inactive) and 85.1% (inactive),96.1% (inactive) and 92.9% (inactive),103% (inactive) and 74.2% (inactive),91.1% (inactive) and 62.8% (inactive),96.3% (inactive) and 63.4% (inactive),124% (inactive) and 62.6% (inactive),33.6% (inactive) and 21.6% (inactive),80.8% (inactive) and 54% (inactive),116% (inactive) and 105% (inactive),97.5% (inactive) and 81.5% (inactive)
Cc1ccc(P(=O)(O)O)cc1,–,99.2% (inactive),120% (inactive),108% (inactive),120% (inactive),101% (inactive),102% (inactive),103% (inactive),126% (inactive),116% (inactive),98.9% (inactive),96% (inactive),98.6% (inactive),109% (inactive),100% (inactive),94.2% (inactive),103% (inactive),104% (inactive),98.8% (inactive),111% (inactive)
O=C(O)c1ccc(=O)[nH]c1,–,96.3% (inactive) and 89.5% (inactive),98.8% (inactive) and 85.9% (inactive),111% (inactive) and 104% (inactive),100% (inactive),101% (inactive) and 99.9% (inactive),87.7% (inactive),96.7% (inactive) and 99.6% (inactive),98.3% (inactive) and 98.9% (inactive),114% (inactive) and 111% (inactive),102% (inactive) and 89.2% (inactive),109% (inactive) and 104% (inactive),102% (inactive) and 104% (inactive),101% (inactive) and 104% (inactive),113% (inactive) and 96.2% (inactive),89.5% (inactive) and 98.2% (inactive),–,102% (inactive) and 95.8% (inactive),–,108% (inactive) and 105% (inactive)
Cc1cc(C(C)(C)C)ccc1O,–,92.2% (inactive),102% (inactive),105% (inactive),94.4% (inactive),102% (inactive),104% (inactive),111% (inactive),107% (inactive),104% (inactive),103% (inactive),104% (inactive),118% (inactive),97.3% (inactive),110% (inactive),111% (inactive),100% (inactive),102% (inactive),102% (inactive),104% (inactive)
CC1(C)C=Cc2c(ccc3c2[N+]([O-])=C2C3=C[C@@]34NC(=O)[C@]5(CCCN5C3=O)C[C@@H]4C2(C)C)O1,–,84.5% (inactive),54.5% (inactive),26.9% (inactive),73.4% (inactive),25.6% (inactive),54.7% (inactive),42.1% (inactive),35.2% (inactive),43.3% (inactive),9.2% (active),82.9% (inactive),48.5% (inactive),53.7% (inactive),52.2% (inactive),51.2% (inactive),68.9% (inactive),61.6% (inactive),32.8% (inactive),67.5% (inactive)
CC1(C)N=C(N)N=C(N)N1c1ccc(CCC(=O)Nc2ccc(S(=O)(=O)F)cc2)cc1,–,65.3% (inactive),47.1% (inactive),14.5% (inactive),70.8% (inactive),23.6% (inactive),18.9% (inactive),21.3% (inactive),28.8% (inactive),28.1% (inactive),12.9% (inactive),47% (inactive),76.4% (inactive),25.1% (inactive),40.3% (inactive),28.7% (inactive),41.1% (inactive),35.9% (inactive),47.3% (inactive),–
N#CCC(=O)c1ccccc1,–,97.9% (inactive),101% (inactive),96.9% (inactive),86.8% (inactive),102% (inactive),–,107% (inactive),101% (inactive),98.5% (inactive),84.5% (inactive),102% (inactive),104% (inactive),94.1% (inactive),101% (inactive),111% (inactive),–,111% (inactive),108% (inactive),96.6% (inactive)

# From PubChem BioAssay (NCI)
